# ALOX12 inh: inhibitors of human 12S-lipoxygenase ALOX12 | P18054 | purified 12hLO, xylenol orange hydroperoxide absorbance | Potency, µM (highest dose often 108 µM), inactives show top-dose activity change, negative = inhibition, usual class: inhibitors | 580,000 compounds, 1.1% hits | AID 1671190; note: potency is the fitted concentration of half-maximal effect
# Target sequence (P18054 whole entry, looked up): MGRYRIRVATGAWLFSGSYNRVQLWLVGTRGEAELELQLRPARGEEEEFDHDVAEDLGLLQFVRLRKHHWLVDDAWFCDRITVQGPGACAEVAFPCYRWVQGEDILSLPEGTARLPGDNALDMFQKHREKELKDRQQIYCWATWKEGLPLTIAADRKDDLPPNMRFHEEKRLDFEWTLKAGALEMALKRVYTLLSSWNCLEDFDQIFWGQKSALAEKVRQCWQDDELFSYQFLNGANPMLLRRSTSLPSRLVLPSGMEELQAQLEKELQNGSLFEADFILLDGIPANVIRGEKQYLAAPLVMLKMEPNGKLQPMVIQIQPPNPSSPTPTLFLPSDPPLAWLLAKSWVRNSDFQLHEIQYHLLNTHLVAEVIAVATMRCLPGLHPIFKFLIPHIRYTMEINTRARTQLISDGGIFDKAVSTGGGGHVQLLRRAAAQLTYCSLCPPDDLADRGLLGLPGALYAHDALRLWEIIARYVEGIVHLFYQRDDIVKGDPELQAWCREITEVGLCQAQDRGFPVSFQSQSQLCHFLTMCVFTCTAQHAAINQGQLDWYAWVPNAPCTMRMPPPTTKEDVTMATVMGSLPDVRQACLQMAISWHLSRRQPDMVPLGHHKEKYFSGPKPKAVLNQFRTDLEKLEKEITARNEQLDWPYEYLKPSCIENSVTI
#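 Purified human 12hLO (150 nM final) in 25 mM Hepes, 0.01% Triton X-100, pH 7.0 was preincubated 15 min at room temperature with compound. Then 40 uM arachidonic acid was added, 30 min. Hydroperoxide was read by Fe-XO absorbance ratio 573/405 nm.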
# HT1080-NT tox: kills 2HG-producing HT-1080-NT fibrosarcoma cells; 360,000 compounds, 1.6% hits; HT-1080-NT fibrosarcoma viability, CellTiter-Glo ATP luminescence, 48 h; Potency, µM (titrated, usually from 46.1 µM), for inactives: at the highest dose activity, negative = less viability, hits mostly cytotoxic; AID 686970;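 note: NT is the 2HG producing partner of a matched IDH1 knockdown line; potency is the fitted concentration of half-maximal effect; 0% = DMSO-treated cells and -100% = media-only wells without cells; nearly all actives have a fitted effect of over 55% in size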
#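 750 cells/well, RPMI + 5% FBS; 2 h settle, compound pin-transfer, 48 h at 37 degrees C. CellTiter-Glo 10 min RT, luminescence. Normalized to DMSO and media-only wells.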
# TDP1 cell CPT: DT40-hTDP1 cell growth loss with CPT; Potency, µM (titrated, usually from 46.2 µM), without a hit: at the top dose activity change, negative = growth inhibition, actives largely listed as inhibitors; 420,000 compounds, 12% hits; chicken DT40 Tdp1-/-;hTDP1 cells + 20 nM CPT, ATP luminescence, 48 h; note: potency is the fitted concentration of half-maximal effect; nearly all actives have a fitted effect of over 55% in size
#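 Cell growth measured by CellTiter-Glo luminescence after a minimum 48 h, 37 C compound exposure with 20 nM CPT in Tdp1-knockout DT40 cells stably expressing hTDP1, seeded 400/well; qHTS titration format.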
# HT1080 IDH1KD tx: kills HT-1080 cells with IDH1 knockdown; 360,000 compounds, 2% hits; HT-1080 IDH1 knockdown viability, ATP luminescence, 48 h; Potency, µM (doses to about 46.1 µM), for inactives: top-dose activity, negative = toxicity, usual class: cytotoxic;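 note: potency is the fitted concentration of half-maximal effect; 0% = DMSO wells and -100% = cell-free medium wells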
#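 After a 2 h attachment period, IDH1KD HT-1080 cells took pin-transferred compound for 48 h at 37 °C; ATP-based luminescence after 10 min room-temperature reagent incubation reported viability.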
# DT40 TDP1 no CPT: qHTS for Inhibitors of human tyrosyl-DNA phosphodiesterase 1 (TDP1): qHTS in cells in absence of CPT. Potency, µM (titrated, usually from 46.2 µM), for inactives: at the highest dose activity change, negative = growth inhibition, usual class: inhibitors. AID 686978, 2013. 420,000 compounds, 15% hits. DT40 Tdp1-/- hTDP1 cells, no CPT, ATP luminescence, 48 h; note: potency is the fitted concentration of half-maximal effect; nearly all actives have a fitted effect of over 55% in size
#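 Cells were dispensed at 400 per well, compounds added by pin tool, plates incubated ≥48 hr at 37 °C, then CellTiter-Glo added for 30 min at room temperature before luminescence reading. Line: DT40 Tdp1-/- complemented with hTDP1; camptothecin omitted.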
# IL-1B inflam inh: blocks inflammasome-driven IL-1 beta release | THP-1 LPS/ATP IL-1B secretion, AlphaLISA, 16 h; active compounds read low | activity change, % at 57.5 µM | 360,000 compounds, 4.7% hits; in the data active = activity change below about -50%; inconclusive = mostly about -30% to -49%
#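 THP-1 cells pretreated 1 hr with compounds (up to 57.5 uM final), then stimulated with LPS (250 ng/mL final) plus ATP (1.25 mM final); secreted IL-1B measured by AlphaLISA after 16 hr, decreased signal indicating inhibition.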
# * hit, by the source's call; ? = inconclusive; . = no result shown; [ ] = remark or other dose. Shown is part of a subset that was picked to be rich in hits. Unless noted, calls come from the whole dose curve; as a rule, active = well fitted curve in the direction sought with a large enough effect; inconclusive = small, poorly fitted or top-dose-only effect, or another doubt; inactive = no such curve, though single readings can be large; an effect the other way counts as inactive or inconclusive. Unless noted, % is set by controls: 0 for no effect and ±100 for the full control effect.
SMILES,ALOX12 inh,HT1080-NT tox,TDP1 cell CPT,HT1080 IDH1KD tx,DT40 TDP1 no CPT,IL-1B inflam inh
CCOc1ccc(C(=S)N2CCCC2)cc1OC,5.2%,-3.8%,18.2%,1.3%,-2.0%,0.0
Cc1ccc(-c2cc3c(=O)n(CC(O)c4ccc(C)c(C)c4)ccn3n2)c(C)c1 (configuration not stated),39.6%,.,.,.,.,.
Cc1ccccc1-n1nc(C)c(CCC(=O)NCC(C)C)c1Oc1cccc(F)c1,13.6%,.,.,.,.,.
CN(CC(=O)Nc1ccccc1Cl)C(=O)COc1ccc2oc3c(c2c1)CCCC3,-4.0%,.,.,.,.,.
O=C(O)CCNS(=O)(=O)c1cccc(Cl)c1,-5.3%,.,.,.,.,.
O=C(NC1CCCCC1)C(c1cccs1)N(CCCN1CCOCC1)C(=O)c1ccc(-c2ccccc2)[nH]1 (configuration not stated),?,?,?,?,14.6µM*,0.0
O=C(NC(C1CC1)C1CC1)c1cc(Cl)nc(Cl)c1,-11.1%,.,.,.,.,.
Cc1ccc2oc(=O)c3cc(C(=O)NCCCN4CCN(C)CC4)sc3c2c1,2.3%,?,?,-19.4%,?,-12.3
CCNC(=O)NC(=O)C(C)N1CCN(c2ccccc2Cl)CC1 (configuration not stated),1.8%,.,.,.,.,.
CC(C)CNS(=O)(=O)c1ccc(N2CCCCS2(=O)=O)cc1,-20.9%,.,?,.,?,.
COc1cc(/C=C/c2ccc3cccc(O)c3n2)ccc1OC(C)=O,-22.5%,.,.,.,.,.
COc1cc2c(cc1OC)C(C)N(CC(=O)Nc1cc(C)cc(C)c1)CC2 (configuration not stated),-17.6%,.,.,.,.,.
COc1ccccc1/C=C/C1C(C(=O)OCC(C)C)=C(C)N=C2SCCC(=O)N21 (configuration not stated),2.9%,-21.3%,1.9%,-25.2%,3.9%,-68.7*
O=C(NCc1cccc(Br)c1)c1cccn1-c1nnc(N2CCCCC2)s1,-6.0%,.,?,.,14.6µM*,.
O=C(NN=Cc1ccc2c(c1)CCN2)c1cccs1,-21.7%,3.8%,?,0.5%,14.6µM*,-1.8
CC(=O)C(C(C)=O)c1c(Cl)c(O)c(O)c2c(C(=O)c3ccccc3)coc12,?,?,4.61µM*,11.6µM*,3.66µM*,-16.4
Cc1nn(-c2ccccn2)c2c1C(=O)C(Br)CC2 (configuration not stated),.,-7.8%,5.17µM*,-3.7%,3.66µM*,-105.8*
COc1ccc(Cl)cc1NC(=O)CSc1nnc(C)n2c1cc1sccc12,-25.9%,.,0.1%,.,-13.9%,.
CC(C)C(=O)N1CCC1(C)C(=O)Nc1ccc2cn[nH]c2c1 (configuration not stated),11.0%,2.4%,-9.3%,0.5%,-2.5%,2.1
O=C(On1c(-c2ccccc2)nc2ccccc2c1=O)c1ccco1,?,-25.0%,23.1µM*,-14.6%,23.1µM*,-25.3
Cc1cc(C(=O)NCCCOC(C)C)c2c(C3CCCN3)noc2n1 (configuration not stated),14.1µM*,.,.,.,.,.
COc1ccc(C2NS(=O)(=O)N=C2N)cc1 (configuration not stated),-11.6%,-1.5%,?,0.7%,23.1µM*,-0.2
O=C1Nc2ccccc2CCC1n1nc(-c2ccc(Cl)cc2)ccc1=O (configuration not stated),14.9%,.,.,.,.,.
O=c1oc2cc(Br)ccc2n1CSC1=NCCS1,0.0%,-20.9%,20.6µM*,7.6%[9.24 µM],18.4µM*,-65.5*
Cc1csc2nc(O)c(C(=O)NC3CCCCC3C)c(=O)n12 (configuration not stated),6.2%,-16.1%,?,-4.1%,18.4µM*,26.1
SMILES,ALOX12 inh,HT1080-NT tox,TDP1 cell CPT,HT1080 IDH1KD tx,DT40 TDP1 no CPT,IL-1B inflam inh
c1ccc(-c2nc3nc4ccccc4nc3n2CC2CCCO2)cc1 (configuration not stated),0.0%,7.6%,?,5.7%,14.6µM*,-3.2
COCC(=O)N(CCc1ccc(OC)cc1)Cc1nc2ccccc2c(=O)[nH]1,29.0%,-0.9%,?,-0.9%,3.26µM*,0.0
CCOC(=O)C1CCN(C(=O)Cn2nc(C)n3nc(-c4ccc(OC)cc4)cc3c2=O)CC1,-9.3%,1.5%,23.1µM*,0.2%,20.6µM*,9.0
COc1ccccc1CNc1nc(C)c(C(C)=O)s1,?,-3.3%,20.6µM*,-5.9%,16.4µM*,-1.4
Cc1ccccc1-c1nc(CSCC(=O)NCc2cccs2)c(C)o1,14.2%,.,.,.,.,.
CCn1c(C)c(C)c2cc(C(=O)NCCc3cc(OC)c(OC)c(OC)c3)ccc21,-24.8%,.,4.11µM*,.,3.66µM*,.
CN(C)c1ccc(-c2nnn(CC(=O)Nc3ccccc3N3CCOCC3)n2)cc1,12.9%,10.4%,?,0.0%,?,-77.0*
CNc1cc(-c2cccc(C(=O)N3CCOCC3)c2)ncn1,5.5%,23.9%,6.8%,19.4%,0.9%,-1.1
Cc1ccc(S(=O)(=O)NCCc2csc(-c3cccc(F)c3)n2)cc1,?,.,20.6µM*,.,14.6µM*,.
COc1ccccc1Cc1c(-c2ccc(C)cc2)nc2ccc(Br)cn12,-26.4%,-18.2%,20.6µM*,-6.6%,23.1µM*,-23.7
Cc1cc(C(=O)N2CCN(Cc3ccc4c(c3)OCO4)CC2)cs1,-21.5%,12.4%,-7.6%,-2.8%,-16.9%,0.0

# Screening results as filed in PubChem BioAssay.
